In all, about 33,000 compounds went through this assay and about 70 (0.2%) were called active. Rule as the data show it: active = inhibition above about 30%; inactive = the rest. A selection follows.
Target: Coagulation factor XII (Homo sapiens) (UniProt P00748)
Test: human FXIIa protease inhibitors, primary screen, biochemical, single well (AID 701);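 also: 0% = enzyme with vehicle only and 100% = no enzyme blank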
Conditions: purified human FXIIa, AMC substrate fluorescence, 2 h; at 10 µM; active compounds read high

Chain of Coagulation factor XII (Homo sapiens) (P00748 20-372 limits assumed): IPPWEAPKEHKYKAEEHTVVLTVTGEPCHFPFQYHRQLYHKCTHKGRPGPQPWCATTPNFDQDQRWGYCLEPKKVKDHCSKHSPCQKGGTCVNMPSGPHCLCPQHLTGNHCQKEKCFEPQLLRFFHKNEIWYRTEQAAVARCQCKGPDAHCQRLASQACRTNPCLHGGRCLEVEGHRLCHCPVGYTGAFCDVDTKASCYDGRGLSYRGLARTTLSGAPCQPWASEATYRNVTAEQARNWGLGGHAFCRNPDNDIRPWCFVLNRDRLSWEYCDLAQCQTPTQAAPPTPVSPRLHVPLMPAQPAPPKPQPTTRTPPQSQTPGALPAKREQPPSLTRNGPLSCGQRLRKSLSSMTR
Chain of Coagulation factor XII (Homo sapiens) (P00748 373-615 limits assumed): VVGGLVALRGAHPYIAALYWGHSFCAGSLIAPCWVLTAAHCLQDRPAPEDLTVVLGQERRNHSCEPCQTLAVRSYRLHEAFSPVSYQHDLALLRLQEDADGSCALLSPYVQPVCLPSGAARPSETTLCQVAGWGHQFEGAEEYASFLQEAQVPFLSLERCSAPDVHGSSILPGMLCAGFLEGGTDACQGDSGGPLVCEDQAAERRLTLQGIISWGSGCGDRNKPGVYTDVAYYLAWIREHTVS

inhibition, inactive:
Cc1nnc(OCC(=O)NCCC2=CCCCC2)c2ccccc12 11.9%, COC(=O)C(C)n1cnc2c(nnn2-c2cccc(Cl)c2)c1=O (configuration not stated) 4.25%, C=CCNC(=O)C12CC3CC(C1)CC(C(=O)NCC=C)(C3)C2 5.41%, O=C(CNS(=O)(=O)c1ccc(Br)s1)N1CCN(C(=O)c2ccco2)CC1 5.22%, O=c1onc(-c2cccs2)n1Cc1ccccc1 2.91%, CC(=O)C1=C(C)NC(=O)NC1c1cc(Br)ccc1OCC#N (configuration not stated) 6%, CC/C(O)=N\S(=O)(=O)c1ccc(N=NN(C)C)cc1 12.3%, O=C(c1cccc(N2CCCC2=O)c1)N1CCOCC1 8.03%, O=C(NCCCN1CCCCC1)c1ccc2c(c1)NC(=O)C(N1CCOCC1)S2 (configuration not stated) 2.66%, COc1ccccc1CNS(=O)(=O)c1ccc(C)cc1 -2.17%, Nn1c(SCC(=O)NC2CCCC2)nnc1-c1ccccc1F 2.89%, CC(=O)c1cccc(NC(=O)N2CCCC2C(=O)NCCc2ccccc2)c1 (configuration not stated) 6.02%, CC(=O)c1cccc(NC(=O)C2CCCN2S(=O)(=O)c2cccc3nsnc23)c1 (configuration not stated) -30.9%, COc1ccc(C(=O)NNC(=O)c2cnccn2)cc1[N+](=O)[O-] 6.61%, CSc1ccccc1NC(=O)c1cc(C2CC2)on1 5.73%, Cc1cc(C(=O)Nc2c(C)nn(Cc3ccccc3)c2C)on1 3.84%, Cc1nnc(NCCO)c2ccccc12 -0.65%, O=C(NC1CCCCC1)c1ccc(CNc2c(N3CCOCC3)c(=O)c2=O)cc1 9.25%, CCS(=O)(=O)c1ccc2oc(SCC(=O)N3c4ccccc4CC3C)nc2c1 (configuration not stated) 11.8%, CC(NC(=O)C1CCC(CNc2c(N3CCOCC3)c(=O)c2=O)CC1)c1ccccc1 (configuration not stated) 4.59%, Cc1ccc(OC(=O)c2ccccc2C(=O)OCC(F)(F)C(F)F)cc1 5.93%, Cc1ccc(CS(=O)(=O)CCC(=O)NC2CC2)cc1 3.34%, O=C(OCC(=O)N1CCN(C(=O)c2ccco2)CC1)c1ccccc1Cc1ccccc1 3.88%, CC(C)CCNC(=O)CC1C(=O)N(Cc2ccccc2)C(C)c2nc3ccccc3n21 (configuration not stated) 5.26%, CCCCCOC(=O)c1ccc(N2C(=O)C3C4C=CC(C4)C3C2=O)cc1 (configuration not stated) -10.2%, O=C(N1CCOCC1)N(Cc1ccccc1)c1ccccn1 1.36%, COC(=O)c1cc(OC)ccc1-c1ccc(OC)cc1 4.36%, COCCCNC(=O)CN1CCN(Cc2ccccc2Cl)C1=O 13.3%, COCCNC(=O)COc1ccc(C)c(C)c1 5.6%, COC(=O)C1C(=O)NCC1c1ccc(C)cc1 (configuration not stated) 4.77%, COc1ccc(C(=O)Nc2ccc(CN3CCOCC3)cc2)cc1 -0.34%, COC(=O)c1ccccc1Sc1c(/C=N/OCc2ccc(Cl)cc2)c(C(F)(F)F)nn1C 5.69%, CCSc1nc(-c2ccc(OC)cc2)cc(-c2ccc(OC)cc2)c1C#N 12.5%, COC(=O)[C@@H](NC(=O)Nc1cc(Cl)ccc1C)C(C)C -0.53%, O=C(OCC#CCSc1nnc(-c2ccncc2)o1)c1sc2ccccc2c1Cl -11.2%, O=C(Cc1c(O)c2ccccc2[nH]c1=O)NCc1ccccc1 -1.57%, Cc1ccc(S(=O)(=O)/N=C(\CN2CCOCC2)N2CCOCC2)cc1 -13.1%, O=C(NCCCn1ccnc1)Nc1ccc(Cl)cc1Cl -12%, Cc1cccc(NC(=O)CSc2nnc(-c3ccco3)o2)c1 7.32%, CCOc1ccc(N(CC(=O)NC2CCCCCC2)S(=O)(=O)c2c(C)[nH]c(=O)[nH]c2=O)cc1 -0.15%, CCOc1ccc(NC(=O)c2ccccc2NS(C)(=O)=O)cc1 7.81%, COC(=O)CSc1nnc(-c2cccnc2)o1 4.99%, Cc1cccc(NC(=O)CSc2nc3c(c(=O)[nH]2)CCCC3)c1C 7.72%, CCc1ccc(CNC(=O)C2CC(=O)N(CCc3ccc(C)cc3)C2)cc1 (configuration not stated) -0.05%, O=C(O)CCC(=O)N(Cc1cccs1)Cc1cccs1 -0.32%, Cn1c(SCC(=O)NC2CCCCC2)nnc1-c1cc2ccccc2o1 -0.46%, CC(=O)c1c(C)n(-c2ccc(N(C)C)cc2)c2ccc(OCC(N)=O)cc12 8.5%, OC(COc1cccc2ccccc12)CN1CCN(c2ccccn2)CC1 (configuration not stated) 9.54%, CCCn1c(C(Cc2ccccc2)NC(=O)COC)nc2ccccc21 (configuration not stated) 7.07%, Cn1cc(S(=O)(=O)N2CCN(c3ccc(F)cc3)CC2)c(=O)n(C)c1=O 3.88%, Cc1cc(NC(=O)CS(=O)(=O)c2cn(C)c3ccccc23)no1 3.14%, Cn1c(=O)[nH]c(=O)c2c1nc(N1CCN(CCO)CC1)n2CCSc1nc2ccccc2s1 0.63%, CC(C)CNC(=O)CC(c1ccccc1)c1c(O)ccc2ccccc12 (configuration not stated) 1.86%, C#CCN(N(C)c1ncc(C(F)(F)F)cc1Cl)S(=O)(=O)c1ccc2ccccc2c1 3.08%, COC(=O)c1ccccc1NC(=O)Cc1ccccc1OC 1.04%, Cc1ccc(S(=O)(=O)N2CCC(C(=O)NCC3CCCO3)CC2)cc1 (configuration not stated) 2.9%, O=C(CCCn1c(SCC(=O)c2ccccc2)nc2ccccc2c1=O)NCC1CCCO1 (configuration not stated) 3.06%, Cc1ccc(NC(=O)CSCC(=O)N2CCOCC2)cc1 2.79%, Cc1ccc(C)c(N2C(=O)CS/C2=N\NC(=O)c2ccccc2Cl)c1 8.52%, O=C(CSCc1c(F)cccc1Cl)NCC1CCCO1 (configuration not stated) 7.29%, COc1ccc(C)cc1NC(=O)CCS(=O)(=O)c1cccc2nonc12 -14.7%, CCCc1noc2c1/C(=N\O)CCC2 8.44%, Cc1ccc(/C=N/NC(=O)Cn2nc(C)c(Br)c2C)o1 5.02%, Cn1nnc(NC(=O)CSc2ncn[nH]2)n1 2.58%, Cc1ccc2cc(CCNC(=O)c3ccc4c(c3)OCO4)c(=O)[nH]c2c1 7.29%, CCOc1cc2[nH]c(=S)n(Cc3ccc(C(=O)NCCOC)cc3)c(=O)c2cc1OCC -2.63%, CCOC(=O)N1CCC(Nc2c(NCCCN3CCN(CC)CC3)c(=O)c2=O)CC1 -0.96%, COc1cc(OC)c(-n2c(C)cc(C=O)c2C)cc1Cl 3.21%, c1ccc(-n2nc3ccccc3n2)cc1 0.64%, CCOc1nc(NCCN2CCOCC2)nc(Nc2ccc(C)cc2)n1 2.85%, CCN(CC)CCn1c2ccc(Cl)cc2c2nc(C)sc21 5.85%, CCOC(=O)c1cnn(Cc2ccccc2Cl)c1N -0.31%, Cc1nc2c(-c3ccc(F)cc3)c(C)nn2c(C)c1CCC(=O)NCc1ccco1 2.8%, CCOC(=O)/C(C#N)=C\c1c(C)cc(C)c(COC(C)=O)c1C 14%, Cc1cc(NC(=O)CCC(=O)N(CC(=O)NCC2CCCO2)c2ccccc2C)no1 (configuration not stated) 4.76%, CCC(C)NC(=O)CSC1=Nc2ccccc2C2=NC(CCC(=O)NCc3ccco3)C(=O)N12 (configuration not stated) 5.92%, Cc1cc(S(=O)(=O)NC2CCCCC2)ccc1OCC(=O)NCc1cccnc1 -2.34%, O=P(c1ccc2c(c1)OCCO2)(N1CCOCC1)N1CCOCC1 -11.5%, COc1ccc(C2=NOC3(CC(=O)N(c4ccc(C)cc4)C3=O)C2)cc1 (configuration not stated) 12.1%, CCOc1ccc(NC(=O)Nc2cc(C)on2)cc1 6.76%, O=C(NC1CCCCC1)C1CC(=O)N(CCc2ccccc2)C1 (configuration not stated) 1.77%, O=C(NCc1ccccc1)[C@@H]1CSC2c3ccccc3C(=O)N21 (some centres not stated) 0.72%, Cc1ccc(-n2c(=O)cc(N3CCN(Cc4ccccc4)CC3)[nH]c2=O)cc1 -11.3%, COCCn1c(SCc2nnc(-c3ccc(OC)c(OC)c3)o2)nc2sc3c(c2c1=O)CCC3 7.92%, Cc1csc(OCC(=O)Nc2ccc(C)c(C)c2)n1 7.64%, Cc1cccc(N2CCN(S(=O)(=O)c3ccc4[nH]c(=O)c(=O)[nH]c4c3)CC2C)c1 (configuration not stated) 7.11%, CCCCCCOc1ccc(OC(=O)c2cccnc2)cc1 4.38%, CCc1ccccc1NC(=O)CN(C)S(=O)(=O)c1ccc2c(c1)c(=O)n(C)c(=O)n2C -0.9%, CCn1c(CC(=O)Nc2ccc(C)cc2)nnc1SCC(=O)Nc1nc(C)cs1 3%, CCCc1nnc(NC(=O)c2cccs2)s1 4.48%, Cn1c(=O)c2c(SCC(=O)N3CCOCC3)nc(C3CC3)nc2n(C)c1=O 5.78%, S=c1nccc(-c2cc(Cl)sc2Cl)[nH]1 3.01%, Cc1ccccc1CSCCNC(=O)c1ccc(Cl)c(S(=O)(=O)N2CCOCC2)c1 -1.19%, CC(C)(C)c1ccc(OC2=CS(=O)(=O)c3ccccc32)cc1 6.47%, CCOc1ccc(C(=O)NCCCN2CCCC2=O)cc1 6.23%, COC(=O)c1cc(NC(=O)C2C3C=CC(C3)C2C(=O)O)cc(C(=O)OC)c1 (configuration not stated) -2.18%, N#CC1=C(N)N(c2ccccc2)C2=C(C(=O)CCC2)C1c1ccccc1 (configuration not stated) 6.03%

From PubChem BioAssay AID701 (PCMD, 2007)
